Records with an inconclusive call do not appear. Active and inactive are the calls of the source. The call rests on the fitted dose curve; in most records, active means well fitted cell-killing curve with a large enough effect; inconclusive means small, poorly fitted or top-dose-only effect, or effect the other way; inactive means flat fitted curve, though single readings scatter.
Assays:
Assay in all cases: Primary qHTS to identify gynecologic anti-cancer compounds using libraries of approved drugs and bioactive compounds (AID 1345084); further: nearly all actives have a fitted effect of over 55% in size
[1] = tested on: C33A; settings: Gynecologic cancer cell panel viability, ATPlite luminescence, 48 h; series mostly up to 57.5 µM
Summary of the method: (§1)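 Cell viability after 48 h drug treatment, ATPlite luminescence readout; five doses.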

[2] = tested on: CAOV3; settings: Gynecologic cancer cell panel viability, ATPlite luminescence, 48 h; series mostly up to 57.5 µM
Summary of the method: as §1

[3] = tested on: CASKI; settings: Gynecologic cancer cell panel viability, ATPlite luminescence, 48 h; series mostly up to 57.5 µM
Summary of the method: as §1

[4] = tested on: Es-2; settings: Gynecologic cancer cell panel viability, ATPlite luminescence, 48 h; series mostly up to 57.5 µM
Summary of the method: as §1

[5] = tested on: HeLa; settings: Gynecologic cancer cell panel viability, ATPlite luminescence, 48 h; series mostly up to 57.5 µM
Summary of the method: as §1

[6] = tested on: Hek293T; settings: Gynecologic cancer cell panel viability, ATPlite luminescence, 48 h, control line for the selectivity index; series mostly up to 57.5 µM
Summary of the method: as §1

[7] = tested on: JEG-3; settings: Gynecologic cancer cell panel viability, ATPlite luminescence, 48 h; series mostly up to 57.5 µM
Summary of the method: as §1

[8] = tested on: OV90; settings: Gynecologic cancer cell panel viability, ATPlite luminescence, 48 h; series mostly up to 57.5 µM
Summary of the method: as §1

[9] = tested on: PA-1; settings: Gynecologic cancer cell panel viability, ATPlite luminescence, 48 h; series mostly up to 57.5 µM
Summary of the method: as §1

[10] = tested on: SKOV3; settings: Gynecologic cancer cell panel viability, ATPlite luminescence, 48 h; series mostly up to 57.5 µM
Summary of the method: as §1

[11] = tested on: Tov-21-G; settings: Gynecologic cancer cell panel viability, ATPlite luminescence, 48 h; series mostly up to 57.5 µM
Summary of the method: as §1

[12] = tested on: Tov112D; settings: Gynecologic cancer cell panel viability, ATPlite luminescence, 48 h; series mostly up to 57.5 µM
Summary of the method: as §1
On the % scale 0 is the no-effect control and ±100 the full control effect.

COC(=O)C1=CO[C@@H](O[C@@H]2O[C@H](CO)[C@@H](O)[C@H](O)[C@H]2O)[C@@H]2[C@@H](CO)[C@@H](O)C(O)[C@H]12 (stereo not given in full)
inactive: Potency [1] | Potency [2] | outcome [3] | Potency [4] | Potency [5] | Potency [6] | Potency [7] | Potency [8] | Potency [9] | Potency [10] | Potency [11] | Potency [12]

COC(=O)C1=COC(OC2OC(CO)C(O)C(O)C2O)C2C(C)C(OC(C)=O)C(OC(=O)c3ccccc3)C12 (stereo not given)
inactive: Potency [1] | Potency [2] | outcome [3] | Potency [4] | Potency [5] | Potency [6] | Potency [7] | Potency [8] | Potency [9] | Potency [10] | Potency [11] | Potency [12]

CN(C)c1ccc(C2O[C@@H](c3ccccc3)C[C@H](c3ccccc3)O2)cc1 (stereo not given in full)
inactive: Potency [1] | Potency [2] | outcome [3] | Potency [4] | Potency [5] | Potency [6] | Potency [7] | Potency [8] | Potency [9] | Potency [10] | Potency [11] | Potency [12]

C/C=C1/[C@H](O[C@@H]2O[C@H](CO)[C@@H](O)[C@H](O)[C@H]2O)OC=C(C(=O)OC)[C@H]1CC(=O)OCCc1ccc(OC(=O)C[C@@H]2C(C(=O)OC)=CO[C@@H](O[C@@H]3O[C@H](CO)[C@@H](O)[C@H](O)[C@H]3O)/C2=C/C)cc1
inactive: activity change, negative = cytotoxicity [1] 3.14% [at 11.6 µM] | activity change, negative = cytotoxicity [2] 14% [at 11.6 µM] | activity change, negative = cytotoxicity [3] 4.82% [at 11.6 µM] | activity change, negative = cytotoxicity [4] 6.86% [at 11.6 µM] | activity change, negative = cytotoxicity [5] 18.2% [at 11.6 µM] | activity change, negative = cytotoxicity [6] 5.22% [at 11.6 µM] | activity change, negative = cytotoxicity [7] 15.1% [at 11.6 µM] | activity change, negative = cytotoxicity [8] 7.47% [at 11.6 µM] | activity change, negative = cytotoxicity [9] 1.32% [at 11.6 µM] | activity change, negative = cytotoxicity [10] 0% [at 11.6 µM] | activity change, negative = cytotoxicity [11] 4.28% [at 11.6 µM] | activity change, negative = cytotoxicity [12] 11.9% [at 11.6 µM]

O=C(OC[C@H]1O[C@H](O[C@]2(CO)O[C@H](CO)[C@@H](O)[C@@H]2O)[C@H](O)[C@@H](O)[C@@H]1O)c1ccc(O)cc1
inactive: Potency [1] | Potency [2] | outcome [3] | Potency [4] | Potency [5] | Potency [6] | Potency [7] | Potency [8] | Potency [9] | Potency [10] | Potency [11] | Potency [12]

CC1C(O)C(O)C2C(C(=O)OCCc3ccc(O)cc3)=COC(O[C@@H]3O[C@H](CO)[C@@H](O)[C@H](O)[C@H]3O)C12 (stereo not given in full)
inactive: Potency [1] | Potency [2] | outcome [3] | Potency [4] | Potency [5] | Potency [6] | Potency [7] | Potency [8] | Potency [9] | Potency [10] | Potency [11] | Potency [12]

COC(=O)C1=CO[C@@H](O[C@@H]2O[C@H](CO)[C@@H](O)[C@H](O)[C@H]2O)[C@@H]2[C@@H](C(=O)O)CC[C@H]12
inactive: Potency [1] | Potency [2] | outcome [3] | Potency [4] | Potency [5] | Potency [6] | Potency [7] | Potency [8] | Potency [9] | Potency [10] | Potency [11] | Potency [12]

CC(=O)O[C@H]1[C@H](O[C@H]2CC[C@]34C[C@]35CC[C@]3(C)[C@@H]([C@@]6(C)CC[C@@H](C(C)(C)O)O6)[C@@H](O)C[C@@]3(C)[C@@H]5C[C@H](O[C@@H]3O[C@H](CO)[C@@H](O)[C@H](O)[C@H]3O)[C@H]4C2(C)C)OC[C@@H](OC(C)=O)[C@@H]1O
inactive: Potency [1] | Potency [2] | outcome [3] | Potency [4] | Potency [5] | Potency [6] | Potency [7] | Potency [8] | Potency [9] | Potency [10] | Potency [11] | Potency [12]

COc1cnc(-c2ccc(Cn3c(CC(C)(C)C(=O)O)c(SC(C)(C)C)c4cc(OC[C@@H]5Cc6ccccc6N5C(C)=O)ccc43)cc2)nc1
inactive: Potency [1] | Potency [2] | outcome [3] | Potency [4] | Potency [5] | Potency [6] | Potency [7] | Potency [8] | Potency [9] | Potency [10] | Potency [11] | Potency [12]

CC/C=C\C(O)C(O)C1=C(C)C(=O)C2(O1)C(=O)NC(OC)(C(=O)c1ccccc1)C2O (stereo not given)
inactive: Potency [1] | Potency [2] | outcome [3] | Potency [4] | Potency [5] | Potency [6] | Potency [7] | Potency [8] | Potency [9] | Potency [10] | Potency [11] | Potency [12]

— PubChem BioAssay (NCATS)
